The source of these data is PubChem BioAssay (NCATS).

Test [1] addresses Protein phosphatase 1D (Homo sapiens) (UniProt O15297). The test can be described thus: RapidFire Mass Spectrometry qHTS Assay for Modulators of WT P53-Induced Phosphatase 1 (WIP1) (AID 1347424).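 Also: amount of dephosphorylated VEPPL-S-QETFS peptide product formed by WIP1; series mostly up to about 63 µM; plate controls were DMSO wells for no effect and GSK830371 inhibitor control at 10 µM for full effect.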 The procedure, abridged:
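WIP1 (10 nM final) was preincubated 1 h at room temperature with compounds in Tris-HCl pH 7.5, 30 mM MgCl2, TCEP, EGTA, BSA; 2 uM VEPPL-pS-QETFS phosphopeptide was added for 5 min, quenched with formic acid, and dephosphorylated product quantified by RapidFire MS.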
On the technique in general: Quantitative high-throughput screening tests each substance at several concentrations.

Test [2] has the same target. Briefly: Rhodamine-PBP qHTS Assay for Modulators of WT P53-Induced Phosphatase 1 (WIP1) (AID 1347425). Also: % of control where 0% means no effect. The essentials:
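Read-out: Rhodamine-PBP fluorescence (ex 525/em 598 nm) for released Pi, read each minute for 11 min after adding 10 uM VEPPL-pS-QETFS; signal taken as f1 minus pre-substrate f0. Enzyme 5 nM WIP1 with 1 hr room-temperature compound preincubation.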

A short description of test [3]: Primary qHTS for inhibitors of La Crosse Virus (LACV) - induced cell death in SH-SY5Y cells (AID 1508616).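 Also: top concentration of the series differs between compounds; 0% = infected DMSO wells and 100% = uninfected DMSO wells; higher means more rescue of cells from virus-induced death.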 The essentials: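 SH-SY5Y cells (6000/well) plated 24 h, then given compounds by pin transfer and LACV at 0.01 MOI for 6 days at 37C. Viability measured by ATPLite luminescence, normalized to infected DMSO and uninfected DMSO.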
The target of test [4] is Calcium and integrin-binding protein 1 (Homo sapiens) (UniProt Q99828). The test can be described thus: Primary qHTS for Identification of Calcium Integrin Binding Protein 1 (CIB1) Competitor (AID 1508620). Also: potency is read from the fitted curve at half-maximal effect. The procedure, abridged:
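Fluorescence polarization competition: CIB1-GST (1 uM final) preincubated with compound 15 min at room temperature, then FITC-labeled alphaIIb peptide (100 nM final) added for another 15 min. Polarization read at Ex 480/Em 540.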

A short description of test [5]: Confirmatory qHTS for small molecule stabilizers of the endoplasmic reticulum resident proteome: Secreted ER Calcium Modulated Protein (SERCaMP) assay (AID 1508628). Also: nearly all actives have a fitted effect of over 40% in size. Also: potency is read from the fitted curve at half-maximal effect. The procedure, abridged:
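SH-SY5Y cells stably expressing GLuc-SERCaMP, treated 16 h with compound (primary 1.53, 7.67, 38.3 uM; confirmation 11 concentrations, up to 76.6 uM), then 100 nM thapsigargin for 4 h. Secreted Gaussia luciferase in medium read by coelenterazine luminescence.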

Test [6] addresses Calcium and integrin-binding protein 1 (Homo sapiens) (UniProt Q99828). The test can be described thus: Confirmatory qHTS for Identification of Calcium Integrin Binding Protein 1 (CIB1) Competitor (AID 1508617). Also: potency is read from the fitted curve at half-maximal effect; nearly all actives have a fitted effect of over 65% in size. The essentials: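 Fluorescence polarization competition: CIB1-GST (1 uM final) in 5 mM HEPES pH 7.4, 125 mM NaCl, 5 mM CaCl2, 0.01% Tween20 preincubated 15 min RT with compound (up to 114 uM), then FITC-alphaIIb peptide (100 nM) added, 15 min RT.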

Test [7] in a line: Primary qHTS for small molecule stabilizers of the endoplasmic reticulum resident proteome: Secreted ER Calcium Modulated Protein (SERCaMP) assay (AID 1508630). Also: potency is read from the fitted curve at half-maximal effect. The procedure, abridged: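 GLuc-SERCaMP-expressing SH-SY5Y cells, pretreated 16 h with compound, are challenged with thapsigargin to empty ER calcium stores; after 4 h, coelenterazine is added directly to the medium and luminescence is imaged.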

Test [8] in a line: A High-Content qHTS Against Drug Library for the Identification of Small Molecules that Inhibit DYT1 Early Onset Primary Dystonia-Associated Cell Pathology (AID 1645839; calls by dose curve; also: series mostly up to about 46 µM). The essentials: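 Readout: %pathology, the punctate EGFP-TorsinA distribution from imaging, as the primary channel and cell count as the toxicity counterscreen. HEK293 Flp-In cells expressing delE TorsinA were induced with tetracycline and treated with compound for 48 h.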

Test [9] is described as follows: Cell Viability qHTS for small molecule stabilizers of the endoplasmic reticulum resident proteome (AID 1508629).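 Also: compound exposure about 46 h in total before the viability read.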 Also: potency is read from the fitted curve at half-maximal effect.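 As to max response: human SH-SY5Y neuroblastoma cells carrying the GLuc-SERCaMP reporter; % is scaled to controls: 0 for no effect and ±100 for the full control effect.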 To be noted: cell viability counter-screen, 100 nM thapsigargin for final 4 h.
The nature of test [10]: Validation qHTS assay for inhibitors of Activation Induced Cytidine Deaminase (AID): UDG Counterscreen signal (AID 1347427). Also: 0% is about no effect. The essentials: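 Counterscreen read of UDG activity (2 U/mL, 4/3x) in the FRET deamination format with AID (1 uM, 4/3x), DJC20/DJC23 substrates (250 nM, 4x), 4 h at room temperature. NaOH stop, fluorescence at 560 ex/665 em.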

Values without a mark were called inactive. Results filed as inconclusive are left out. Calls of active or inactive are those of the source. Unless noted, calls follow the shape of the dose curve; as a rule, active = well fitted curve in the direction sought with a large enough effect; inconclusive = small, poorly fitted or top-dose-only effect, or another doubt; inactive = no such curve, though single readings can be large; an effect the other way counts as inactive or inconclusive.

Sequence of Calcium and integrin-binding protein 1 (Homo sapiens) (Q99828 whole entry, looked up): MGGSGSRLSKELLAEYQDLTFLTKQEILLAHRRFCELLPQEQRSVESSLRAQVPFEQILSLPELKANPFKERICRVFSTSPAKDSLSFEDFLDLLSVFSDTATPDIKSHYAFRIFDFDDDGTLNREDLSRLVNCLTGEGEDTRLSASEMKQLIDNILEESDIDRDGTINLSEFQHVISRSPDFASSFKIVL
Sequence of Protein phosphatase 1D (Homo sapiens) (O15297 whole entry, looked up): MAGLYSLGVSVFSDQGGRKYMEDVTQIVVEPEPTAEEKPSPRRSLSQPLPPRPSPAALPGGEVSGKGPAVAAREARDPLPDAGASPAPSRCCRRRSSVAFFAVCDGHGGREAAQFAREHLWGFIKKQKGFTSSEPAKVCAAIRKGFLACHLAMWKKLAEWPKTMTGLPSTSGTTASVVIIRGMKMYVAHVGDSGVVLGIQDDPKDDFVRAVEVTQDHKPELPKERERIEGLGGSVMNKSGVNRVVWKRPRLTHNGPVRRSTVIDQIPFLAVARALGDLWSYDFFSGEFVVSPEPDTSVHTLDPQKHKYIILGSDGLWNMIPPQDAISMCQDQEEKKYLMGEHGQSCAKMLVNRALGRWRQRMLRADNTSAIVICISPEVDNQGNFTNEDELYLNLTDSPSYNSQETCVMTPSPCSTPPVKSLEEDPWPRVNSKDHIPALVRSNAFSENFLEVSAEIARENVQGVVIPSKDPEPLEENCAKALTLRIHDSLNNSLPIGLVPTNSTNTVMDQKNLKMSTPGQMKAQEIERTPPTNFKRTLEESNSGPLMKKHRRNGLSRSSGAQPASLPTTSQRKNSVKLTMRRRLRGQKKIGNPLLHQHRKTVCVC

With `CCOC(=O)[C@H](CCc1ccccc1)N[C@@H](C)C(=O)N1Cc2ccccc2C[C@H]1C(=O)O`, the Potency entry in test [1], in test [3] and in test [4] was “inactive” in each case. For the same molecule, the call in [2] was inactive.
Turning to `CN(C(=O)CN(CCO)CC(=O)N(C)C(C)(C)Cc1ccccc1)C(C)(C)Cc1ccccc1`, the Potency entry in [1] and in test [3] was “inactive” throughout. The result in test [2] was inactive.
As for `CN(C)CCOc1ccccc1Cc1ccccc1`, the Potency entry in [1] and in test [3] was “inactive” each time. In addition, in [2], the molecule was called inactive.
With `COc1cccc(CCc2ccccc2OCC(CN(C)C)OC(=O)CCC(=O)O)c1` (centres undefined), the Potency result in test [1], in test [3] and in [4] was “inactive” each time. In test [2], the molecule was called inactive.
In the case of `c1ccc(-c2ccc(C(c3ccccc3)n3ccnc3)cc2)cc1` (centres undefined), the Potency result in test [1], in [3], in test [4] and in [5] was “inactive” each time. Also, the call in [2] was inactive.
Regarding `CCOc1ccc2nc3cc(N)ccc3c(N)c2c1`, the Potency entry in [1], in test [3], in test [7] and in test [8] was “inactive” each time. The result in test [2] was inactive. The values for the Potency in test [6] and in [4] were 25.1 µM (active) and 44.7 µM (active), respectively.
As for `CCN(CC)C(=O)/C(C#N)=C/c1cc(O)c(O)c([N+](=O)[O-])c1`, the Potency entry in test [1], in test [3] and in test [4] was “inactive” throughout. The result in test [2] was inactive.
For the molecule `COc1cc(OC)cc(OC)c1`, the Potency entry in test [1], in test [3] and in test [4] was “inactive” each time. Besides, the molecule was called inactive in test [2].
Consider `CN1CCCC(CC2c3ccccc3Sc3ccccc32)C1` (centres undefined), for which the Potency result in test [1], in test [3] and in [4] was “inactive” throughout. The molecule was classed as inactive in test [2]. Moreover, the Potency in test [5] was 22.4 µM (active). Besides, the max response in test [9] was -16.7%.
For the molecule `CN(C)C(=S)SC(=S)N(C)C`, the Potency result in test [1], in test [3], in [4] and in test [5] was “inactive” throughout. In [2], the call was inactive.
As for `CCCOC(C(=O)OC1CCN(C)CC1)(c1ccccc1)c1ccccc1`, the Potency result in [1], in [3] and in [4] was “inactive” each time. In addition, the molecule was called inactive in test [2].
Take `CCN(CC)CCOC(=O)C(c1ccccc1)C1CCCCC1` (centres undefined): the Potency result in [1], in test [3] and in [4] was “inactive” in each case. The molecule was classed as inactive in [2].
Turning to `OCc1ccccc1O`, the Potency result in [1], in test [3] and in [4] was “inactive” each time. The molecule was called inactive in [2].
For `CNCC[C@@H](Oc1ccccc1C)c1ccccc1`, the Potency result in test [1], in test [3] and in test [4] was “inactive” in each case. In test [2], the molecule was called inactive.
As to `CCN(CCCc1ccccc1)CCCc1ccccc1`, the Potency entry in test [1] and in [3] was “inactive” throughout. In test [2], the call was inactive.
Consider `CCCCOc1cc(C(=O)NCCN(CC)CC)c2ccccc2n1`, for which the Potency entry in test [1], in [3] and in test [4] was “inactive” each time. The result in [2] was inactive.
For `CCN1CCN(c2cc3c(cc2F)c(=O)c(C(=O)O)cn3C2CC2)CC1`, the Potency entry in test [1], in test [3], in [4], in [5] and in test [8] was “inactive” in each case. In addition, the molecule was classed as inactive in [2]. Besides, in [9], the max response was 21.1%. The Potency in test [7] was 1.12 µM (active).
Turning to `O=C(N/N=C/c1ccccc1O)c1ccncc1`, the Potency result in test [1] and in test [3] was “inactive” throughout. For the same molecule, the call in [2] was inactive.
As to `CN1CCC(=C2c3ccccc3Sc3ccccc32)CC1`, the Potency result in [1], in test [3] and in test [4] was “inactive” each time. Also, the call in test [2] was inactive.
Regarding `CC(C)(CO)[C@@H](O)C(=O)NCCCO`, the Potency result in [1] and in [3] was “inactive” throughout. For the same molecule, in [2], the molecule was called inactive.
In the case of `O=c1[nH]c(=O)n([C@H]2C[C@H](O)[C@@H](CO)O2)cc1C(F)(F)F`, the Potency entry in [1], in test [3] and in test [4] was “inactive” in each case. For the same molecule, in test [2], the result was inactive.
As to `CC1=C(C(=O)OC(C)C)C(c2cccc([N+](=O)[O-])c2)C(C(=O)OC2CN(C(c3ccccc3)c3ccccc3)C2)=C(N)N1` (centres undefined), the Potency result in test [1], in test [3] and in test [4] was “inactive” in each case. Besides, the molecule was called inactive in test [2]. Moreover, the Potency in [5] was 28.2 µM (active). For the same molecule, the max response in test [9] is -0.744%.
With `CCCC(=O)Nc1ccc(OCC(O)CNC(C)C)c(C(C)=O)c1` (centres undefined), the Potency entry in test [1], in test [3] and in test [4] was “inactive” throughout. Moreover, in [2], the molecule was called inactive.
Take `Nc1nc2ncc(CNc3ccc(C(=O)N[C@@H](CCC(=O)O)C(=O)O)cc3)nc2c(=O)[nH]1`: the Potency result in [1], in test [3], in [4], in test [5] and in [8] was “inactive” in each case. Further, the call in test [2] was inactive. The max response in [9] was 22.5%.
With `CC(C)N=C(N)/N=C(\N)Nc1ccc(Cl)cc1`, the Potency result in test [1], in test [3] and in [4] was “inactive” in each case. Besides, the outcome in test [2] was inactive.
On to `C[C@@H]1CN(CCCn2c3ccccc3c3ccccc32)C[C@H](C)N1`, for which the Potency entry in test [1], in test [3], in test [4] and in test [5] was “inactive” in each case. Further, in test [2], the molecule was called inactive. In addition, the Potency in [9] is 31.6 µM (active).
For `O=C1OC(c2ccc(O)cc2)(c2ccc(O)cc2)c2ccccc21`, the Potency entry in test [1], in [3] and in [4] was “inactive” each time. Besides, in test [2], the call was inactive.
Consider `Oc1ccc(O)cc1`, for which, in test [1], the Potency entry was “inactive”. The molecule was called inactive in [2] and in [10]. In addition, the max response in [9] was -23.4%.
As to `COc1ccc(CN2CCN(C(c3ccc(F)cc3)c3ccc(F)cc3)CC2)c(OC)c1OC`, the Potency entry in test [1], in test [3] and in [4] was “inactive” throughout. Besides, in test [2], the molecule was called inactive.
Regarding `O=c1[nH]c(=O)n([C@H]2CCCO2)cc1F`, the Potency result in [1], in [3] and in test [4] was “inactive” each time. Besides, the call in test [2] was inactive.
Regarding `COC(=O)C1=C(C)NC(C)=C(C(=O)O[C@@H]2CCCN(Cc3ccccc3)C2)[C@@H]1c1cccc([N+](=O)[O-])c1`, the Potency result in [1], in [3] and in [4] was “inactive” in each case. For the same molecule, the call in test [2] was inactive.
For the molecule `CCCCCCCCCCCCCCCCCC(=O)OCC(O)CO` (centres undefined), the Potency result in [1], in test [3], in test [4], in test [5] and in [8] was “inactive” throughout. For the same molecule, the molecule was classed as inactive in [2]. Further, the max response in test [9] was 15.4%.
`COc1cc(N)c(Cl)cc1C(=O)NC1CCN(CCCOc2ccc(F)cc2)CC1OC` (centres undefined): the Potency entry in test [1], in test [3] and in test [4] was “inactive” in each case. For the same molecule, in test [2], the molecule was called inactive.
As for `CC(=O)c1ccc2c(c1)N(CCCN1CCC(CCO)CC1)c1ccccc1S2`, the Potency result in [1], in test [3] and in test [4] was “inactive” each time. Besides, in [2], the molecule was classed as inactive.
With `Cc1ccc(O)c2ncccc12`, the Potency entry in [1] and in test [3] was “inactive” throughout. Further, the outcome in test [2] was inactive.
`C[C@@H](CN(C)C)CN1c2ccccc2Sc2ccccc21`: the Potency result in test [1], in test [3] and in [4] was “inactive” in each case. The molecule was classed as inactive in [2].
